Measurements: PubChem BioAssay (NCI)
Compounds without any hit were thinned out: in the full panel of roughly 83,000, 20% have a hit.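 Values shown are percent growth following 48 h exposure of cells in 96-well plates to a single concentration of compound; below 10 was considered active.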 Activity calls are given as the source filed them.

Tests used:
Assay in all cases: NCI-60 one-dose screen, 48 h (100 = growth as untreated, 0 = no growth, -100 = all killed)
Settings in all cases: 10 µM unless noted
[1] = tested on: DU-145 prostate
[2] = tested on: K-562 leukemia
[3] = tested on: MALME-3M melanoma
[4] = tested on: MDA-MB-231 breast
[5] = tested on: RXF 393 renal
[6] = tested on: SF-268 CNS
[7] = tested on: SF-295 CNS
[8] = tested on: SF-539 CNS
[9] = tested on: UACC-257 melanoma
[10] = tested on: M14 melanoma

Measured: growth

CN(C)c1ccnc(CNCCSC2(c3ccc(C(F)(F)F)cc3)c3ccccc3C=Cc3ccccc32)c1
active: [1] 3.69% | [2] -11.1% | [3] -89.7% | [4] -48% | [5] -26.7% | [6] 7.1% | [7] -90.6% | [8] -96.8% | [9] -20.6% | [10] -74.7%

CC(C)C(C(=O)O)n1c(O)c(/C=C2/C=c3cc4c(cc3=NC2=O)OCO4)sc1=S (stereo not given)
inactive: [1] 115% | [2] 109% | [3] 98.4% | [4] 99.2% | [5] 116% | [6] 111% | [7] 102% | [8] 104% | [9] 107% | [10] 103%

O=C(Nc1ccccc1)N1CCN(c2cc(-c3cn(-c4ccccc4)nc3-c3cccc(O)c3)ccn2)CC1
inactive: [1] 95.3% | [2] 29.5% | [3] 84% | [4] 82.4% | [5] 90.8% | [6] 114% | [7] 54.8% | [8] 89.5% | [9] 97.4% | [10] 69.4%

CC1=C(C#N)C2=NNCC(c3ccccc3)=NN2C(c2ccccc2)=C1
inactive: [1] 111% | [2] 110% | [3] 93.3% | [4] 105% | [5] 131% | [6] 134% | [7] 103% | [8] 102% | [9] 96.6% | [10] 103%

Cc1cc(=O)oc2cc(OCCCCOc3ccc(/C=C/C(=O)Nc4ccccc4N)cc3)ccc12
inactive: [1] 65.7% | [2] 35% | [3] 90.8% | [4] 48.2% | [5] 90.9% | [6] 49.4% | [7] 63.1% | [8] 53.1% | [9] 82.4% | [10] 79.5%

Cn1cc(-c2nc(N)nnc2-c2c[nH]c3ccc(F)cc23)c2cccnc21
inactive: [1] 49.9% | [2] 30.2% | [3] 64.5% | [4] 22% | [5] 60.5% | [6] 34% | [7] 15.8% | [8] 40.8% | [9] 61.9% | [10] 26.3%

O=c1[nH]c(=O)c2c(-c3cc4ccccc4oc3=O)ccnc2[nH]1
active: [7] 3.14%
inactive: [1] 88% | [2] 106% | [3] 64% | [4] 64.9% | [5] 69.5% | [6] 79.6% | [8] 70.2% | [9] 103% | [10] 91.4%

CN(C)c1ccnc(NCCCSC(c2ccccc2)(c2ccccc2)c2ccccc2)c1
active: [2] -36.6% | [3] -94.6% | [5] 6.09% | [9] -26.9% | [10] -70.8%
inactive: [1] 46.2% | [4] 31% | [6] 78.8% | [7] 17% | [8] 41.6%

Cc1nc(Nc2ccccn2)sc1C(=O)CC(SCC(=O)Nc1ccc(Cl)cc1)c1ccccc1F (stereo not given)
active: [1] -35.3% | [4] -40.1% | [5] 1.73% | [7] 2% | [8] -58.4% | [10] 1.45%
inactive: [2] 11.8% | [3] 27.5% | [6] 22.4% | [9] 36.9%

CCCCSc1nc(NCCc2c[nH]c3ccccc23)c(C#N)c(-c2ccc(OC)cc2)n1
inactive: [1] 68.4% | [2] 22.4% | [3] 93.4% | [4] 36.9% | [6] 56% | [7] 43.4% | [8] 54.4% | [9] 94.8% | [10] 70.1%
active: [5] -2.63%

COc1ccc(NC(=O)[C@@H](N)Cc2ccccc2)cc1C(=O)Nc1cccc(C2CC(=O)c3c(cc(OC)c(OC)c3OC)O2)c1 (stereo not given in full)
inactive: [1] 58.1% | [2] 17.5% | [3] 66% | [4] 63% | [5] 73.7% | [6] 60.5% | [7] 127% | [8] 82.4% | [9] 95.5% | [10] 65%

COc1ccc(-c2ccnc(SCc3cc4ccccc4[nH]c3=O)n2)cc1OC
active: [3] 8.86% | [4] -51.8% | [5] -30.4% | [7] -78.3% | [8] -84.7%
inactive: [1] 36.4% | [2] 62.9% | [6] 23% | [9] 29.5% | [10] 45.4%

CC1(C)CC[C@]2(C(=O)O)CC[C@]3(C)C(=CCC4[C@@]5(C)C[C@@H](O)[C@@H]6OC(c7ccc(F)cc7)OC[C@@]6(C)C5CC[C@]43C)C2C1 (stereo not given in full)
inactive: [1] 28.7% | [2] 14.9% | [3] 39% | [4] 50.6% | [5] 42.8% | [6] 41.3% | [7] 32.7% | [8] 50.8% | [9] 42.3% | [10] 40.4%

CCOC(=O)C1=C(N)N(c2ccccc2)C2=C(C(=O)CC(C)(C)C2)C1c1ccccc1Cl (stereo not given)
inactive: [1] 88.2% | [2] 41.5% | [3] 89.3% | [4] 84.8% | [5] 78.2% | [6] 80% | [7] 75% | [8] 100% | [9] 72.5% | [10] 50.8%

C#CCOc1cc(N(CC)CC)ccc1C(C(=O)NC(C)(C)C)N(C(=O)C1CCc2cc(F)ccc2O1)c1ccccc1Br (stereo not given)
inactive: [1] 74% | [2] 31.3% | [3] 77.4% | [4] 63% | [5] 81.6% | [6] 62.1% | [7] 62.8% | [8] 72.5% | [9] 60% | [10] 55.5%

CC(=O)Nc1ccc(-n2cnc3cc(-c4ccc(O)cc4)ccc32)cc1C(F)(F)F
inactive: [1] 23% | [2] 25% | [3] 19.1% | [4] 42.7% | [5] 26% | [6] 21.7% | [8] 24.2% | [9] 39.7% | [10] 30.3%
active: [7] -13.7%

CCC(C)(C)c1ccc(OCCCCCCN2CCN(c3ccncc3)CC2)cc1
inactive: [1] 35.5% | [6] 50.5% | [9] 18.4%
active: [2] -24.8% | [3] -94.7% | [4] -77.6% | [5] -62.5% | [7] -78% | [8] -72.4% | [10] -68.7%

CN(C)CCOc1ccc(C(=O)C2[C@H](c3ccc(Cl)cc3)[C@@H](c3ccccc3)NC23C(=O)Nc2ccccc23)cc1 (stereo not given in full)
active: [2] -51.5%
inactive: [1] 66.6% | [3] 79.8% | [4] 49.5% | [5] 50.4% | [6] 78.1% | [7] 65.7% | [8] 82.8% | [9] 95.8% | [10] 45.2%

Cn1cc(NC(=O)c2cc(NC(=O)c3ccc(/C=C/c4ccccc4)cc3)cn2C)cc1C(=O)NCCCN1CCOCC1
inactive: [1] 44.4% | [6] 58.6% | [9] 77.9%
active: [2] -41.3% | [3] -83.3% | [4] -19.9% | [5] -3.75% | [7] -80.5% | [8] -98.2% | [10] -84%

CCOc1ccc(C(=O)NC(=S)Nc2ccc(S(N)(=O)=O)cc2)cc1
inactive: [1] 105% [100 µM] | [2] 98.1% [100 µM] | [3] 87.6% [100 µM] | [4] 102% [100 µM] | [5] 102% [100 µM] | [6] 102% [100 µM] | [7] 104% [100 µM] | [8] 91.7% [100 µM] | [9] 90.6% [100 µM] | [10] 102% [100 µM]

COc1ccc(-c2nc3cc(C)ccc3n2CC(=O)N=Nc2c(O)[nH]c3ccccc23)cc1
active: [1] 9.13% | [2] 4.42% | [3] -60% | [4] -54.2% | [5] -29.7% | [6] -5.5% | [8] -90.2% | [9] -7.27% | [10] -71.5%
inactive: [7] 15.4%

CCCCSc1nc(NCCc2c[nH]c3ccccc23)c(C#N)c(-c2ccc(F)cc2)n1
inactive: [1] 66.4% | [2] 22.2% | [3] 90.9% | [4] 52.2% | [5] 65.2% | [6] 54.9% | [7] 62.1% | [8] 65.2% | [9] 97.9% | [10] 65.9%

CN(C)c1nc(NCCNS(=O)(=O)c2ccc(C(=O)/C=C/c3ccc(F)cc3)cc2)nc(Nc2ccc(F)cc2)n1
active: [1] -83.9% | [2] -21.9% | [3] -83.3% | [4] -93% | [5] -97% | [6] -59% | [7] -78.3% | [8] -99.7% | [9] -80.6% | [10] -83%

COc1ccc(/C=C/c2nc3ccccc3nc2Nc2cccc(C)c2)cc1
inactive: [1] 108% | [2] 84.2% | [3] 115% | [4] 88.5% | [5] 109% | [6] 96.8% | [7] 127% | [8] 103% | [9] 112% | [10] 99.6%
